HPGD inh: qHTS Assay for Inhibitors of HPGD (15-Hydroxyprostaglandin Dehydrogenase) | 15-hydroxyprostaglandin dehydrogenase [NAD(+)] (Homo sapiens), P15428 | purified HPGD, NADH fluorescence kinetic, PGE2 substrate | Potency, µM, inactives show top-dose activity change, negative = inhibition, usual class: inhibitors | 150,000 compounds, 4.3% hits | AID 894, 2007; active = well fitted inhibition curve with a large enough effect, not every such curve was filed as active; inconclusive = small, poorly fitted or top-dose-only effect, or another doubt; inactive = no such curve, though single readings can be large or run the other way; also: potency is read from the fitted curve at half-maximal effect
Target sequence (P15428 whole entry, looked up): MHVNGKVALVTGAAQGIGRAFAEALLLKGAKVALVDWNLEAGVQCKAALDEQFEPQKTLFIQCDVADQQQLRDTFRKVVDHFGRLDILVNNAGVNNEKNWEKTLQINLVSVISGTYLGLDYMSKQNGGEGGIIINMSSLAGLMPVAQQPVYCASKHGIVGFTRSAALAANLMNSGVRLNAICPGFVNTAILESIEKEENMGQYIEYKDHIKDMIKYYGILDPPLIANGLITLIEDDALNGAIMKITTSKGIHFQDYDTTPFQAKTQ
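NADH formation kinetics: reaction with 30 uM PGE2 and 1 mM NAD+ (final), 20 nM enzyme, Tris-HCl pH 8 with Tween 20, after 15 min compound preincubation at room temperature. Fluorescence change, last versus first of five reads.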
IMPase Li inh: qHTS Assay for Identifying the Cell-Membrane Permeable IMPase Inhibitors: Potentiation with Lithium | 210,000 compounds, 0.35% hits | CHO-M1 cells, IP1 TR-FRET (IP-One), carbachol + lithium | Potency, µM (titrated, usually from 59.4 µM), without a hit: at the highest dose activity, negative = IMPase inhibition, actives largely listed as inhibitors | AID 1457, 2008;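 also: IP1 builds up when IMPase is blocked and the TR-FRET signal falls; potency is read from the fitted curve at half-maximal effect; plate controls were basal vehicle for no effect and high inhibitor control for full effect; nearly all actives have a fitted effect of over 50% in size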
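Concentration–response in CHO-M1 cells, lithium-potentiated; 30 min at 37C. IP1 detected by competitive TR-FRET after 10 min lysis at RT. Hill-fitted AC50.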
PNC inhibitor: High Content Assay for Compounds that inhibit the Assembly of the Perinucleolar Compartment; activity change (PNC), negative = inhibition, % at 10 µM; 140,000 compounds, 3.1% hits; PC3M PTB-GFP, PNC prevalence imaging, 16 h; stronger effect = lower value;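 active = readout at or below -70, meaning at least 70% loss of cells showing the perinucleolar compartment, a nuclear body marking cancer cells; inconclusive = readout between -30 and a set limit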;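 also: plate controls were DMSO wells for no effect and camptothecin positive control wells for full effect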
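Compounds are pinned in duplicate onto adhered PC3M cells stably expressing GFP-tagged PTB and incubated 16 h at 37 C. Cells are then fixed, nuclei stained with Hoechst, and PNC-positive cells counted.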
ALDH1A1 block: qHTS Assay for Inhibitors of Aldehyde Dehydrogenase 1 (ALDH1A1) | Aldehyde dehydrogenase 1A1 (Homo sapiens), P00352 | Purified ALDH1A1, NADH fluorescence, propionaldehyde substrate | Potency, µM (series often up to 75.3 µM), for the others: at the top dose activity, negative = inhibition, most hits filed as inhibitors | 220,000 compounds, 7.3% hits; active = well fitted inhibition curve with a large enough effect, not every such curve was filed as active; inconclusive = small, poorly fitted or top-dose-only effect, or another doubt; inactive = no such curve, though single readings can be large or run the other way;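 also: potency is read from the fitted curve at half-maximal effect; plate controls were no enzyme wells and a reference inhibitor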
12-hLO inh: qHTS Assay for Inhibitors of 12-hLO (12-human lipoxygenase). 150,000 compounds, 0.12% hits. Potency, µM (top dose mostly 57.1 µM), for inactives: top-dose activity change, negative = inhibition, actives largely listed as inhibitors. Polyunsaturated fatty acid lipoxygenase ALOX12 (Homo sapiens), P18054. AID 1452, 2008. purified 12-hLO, xylenol orange hydroperoxide absorbance; also: potency is read from the fitted curve at half-maximal effect; nearly all actives have a fitted effect of over 55% in size
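Hydroperoxide formation by human 12-lipoxygenase from 40 uM arachidonic acid was followed colorimetrically via ferric-xylenol orange complex, using the 573/405 nm absorbance ratio. Enzyme concentration was 150 nM, with 30 min reaction at room temperature.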
IMPase cell inh: qHTS Assay for Identifying the Cell-Membrane Permeable IMPase Inhibitors; Inositol monophosphatase 1 (Rattus norvegicus), P97697; CHO-M1 cells, IP1 accumulation, HTRF TR-FRET ratio; inhibition (IP1 accumulation), % at 46.1 µM; 120,000 tested, under 10 active; AID 901, 2007; active = well fitted curve in the direction sought with a large enough effect in the signal ratio, not every such curve was filed as active; inconclusive = small, poorly fitted or top-dose-only effect, or a change in a side signal; inactive = no such curve, though single readings can be large or run the other way; the % refers to the signal ratio;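 also: cells stimulated with carbachol in lithium chloride buffer; plate controls were DMSO basal wells for no effect and reference inhibitor wells for full effect; higher means more IMPase inhibition seen as more IP1 and lower FRET ratio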
Target sequence (P97697 whole entry, looked up): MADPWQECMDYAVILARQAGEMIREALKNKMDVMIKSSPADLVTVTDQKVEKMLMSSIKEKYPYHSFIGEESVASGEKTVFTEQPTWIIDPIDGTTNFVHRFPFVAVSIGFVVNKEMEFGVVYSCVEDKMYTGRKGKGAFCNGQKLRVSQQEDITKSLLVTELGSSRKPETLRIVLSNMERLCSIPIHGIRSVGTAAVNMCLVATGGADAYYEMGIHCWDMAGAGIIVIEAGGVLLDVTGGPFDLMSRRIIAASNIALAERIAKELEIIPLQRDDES
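Elevated IP1 in lysates lowers TR-FRET signal (665/620 ratio and 620 channel reported). Cells were CHO-M1, given carbachol (50 uM as added) plus 50mM LiCl, pH 7.4, 30 min, 37C; compounds titrated up to 46 uM; AC50 by Hill equation.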
An asterisk follows results filed as active; ? = inconclusive; nt = no result given; ! = a repeat was not active; [ ] = dose if it differs, or a comment. Hits are enriched below; roughly 11% of the tested compounds scored in any of these assays. Unless noted, calls follow the shape of the dose curve; as a rule, active = well fitted curve in the direction sought with a large enough effect; inconclusive = small, poorly fitted or top-dose-only effect, or another doubt; inactive = no such curve, though single readings can be large; an effect the other way counts as inactive or inconclusive. Unless noted, % is scaled to controls: 0 for no effect and ±100 for the full control effect.

SMILES | HPGD inh | IMPase Li inh | PNC inhibitor | ALDH1A1 block | 12-hLO inh | IMPase cell inh
Cc1cccc(C)c1NC(=S)N/N=C/c1ccc(OCCC(C)C)cc1 | -9% | 21%[38.3 µM] | 27 | 2% | ? | 4
COc1cc(-c2csc(C)n2)ccc1O | 2% | 7%[38.3 µM] | 27 | 0% | 3% | -10
CSC1=Nc2sc3c(c2C2=NCCN12)CCCC3 | nt | nt | 28 | 14µM* | -13% | 27
O=C(COC(=O)Cn1cnc2ccccc21)NCCc1ccccc1 | -7% | -3%[38.3 µM] | -83* | -6% | -1% | 1
Nc1nc(SCC(=O)Nc2cccc(Oc3ccccc3)c2)n[nH]1 | -16% | -5% | -17 | ? | -1% | nt
CCOC(=O)CN1CC23C=CC(O2)C(C(=O)NCc2ccc(C)cc2)C3C1=O (configuration not stated) | 16µM* | 5%[38.3 µM] | -28 | -3% | 5% | 4
Cn1c(=O)c2c(nc(CN3CCN(C(=O)c4ccco4)CC3)n2Cc2cccc(Cl)c2)n(C)c1=O | -2% | 5%[38.3 µM] | ? | 14µM* | -2% | 3
O=C1NCCN(Cc2ccc(Cl)c(F)c2)C1CC(=O)N1CCCCO1 (configuration not stated) | nt | 0% | nt | 25µM* | nt | nt
CCOC(=O)c1c(NC(=S)Nc2cc([N+](=O)[O-])ccc2OC)sc2c1CCCCC2 | -27% | -4% | 21 | ? | -4% | -8
CCOC(=O)C1CCN(C(=O)COC(=O)c2ccc(Br)o2)CC1 | -26% | -27%[38.3 µM] | ? | -8% | -3% | 7
CN1CCN(C2=C(Cl)C(=O)N(c3cccc(Cl)c3)C2=O)CC1 | -1% | -11% | 30 | ? | -1% | 6
O=C(N/N=C/C=C\c1ccco1)c1cccs1 | nt | 12% | nt | 28µM* | nt | nt
CCCCNS(=O)(=O)c1ccc2nc(SCC(=O)Nc3sccc3C#N)[nH]c2c1 | ? | 21%[38.3 µM] | 6 | ? | -17% | 7
Brc1ccc(C=Nc2ccc(Nc3ccccc3)cc2)s1 | -21% | 27% | -7 | ? | ? | 29
COc1ccc(Cl)cc1NC(=O)CN1CCCC1 | nt | 13% | nt | 10µM* | nt | nt
O=C1C=C(Nc2ccc(O)cc2)C(=O)c2ccccc21 | nt | nt | nt | -8% | nt | nt
C=CC[C@@H]1C=C[C@H](O/N=C(\C)CCN2CCc3nc(CC)c(CC)cc3C2)[C@H](CO)O1 | nt | nt | nt | 10%[13.5 µM] | nt | nt
O=C(NCc1ccco1)c1ccc2c(c1)C(=O)N(C1CCCCC1)C2=O | -4% | 15%[38.3 µM] | 21 | ? | 3% | 3
COc1cc2c3cc1Oc1cc(ccc1O)C[C@@H]1c4c(cc(OC)c(O)c4Oc4ccc(cc4)C[C@H]3[N+](C)(C)CC2)CC[N+]1(C)C | -2% | -4% | nt | 2%[13.5 µM] | -1%[11.4 µM] | nt
Cc1cc(C)c(S(=O)(=O)Nc2ccc3oc4c(c3c2)CCCC4)cc1C | nt | nt | nt | nt | nt | -12
COC(=O)c1ccc(NC(=O)c2ccccc2)o1 | 32µM* | 12%[38.3 µM] | -25 | -12% | 3% | -6
CC(=O)Cc1nsc(Nc2ccc3c(c2)OCCO3)n1 | 20µM* | -26%[38.3 µM] | ? | 3.2µM* | -5% | 2
CN(C)CCNC(=O)c1ccc(COc2ccc(Cl)cc2Cl)cc1 | ? | 6%[38.3 µM] | 78 | 4% | 5% | 8
Cc1ccc(N2NC(=O)/C(=C/c3ccc(-c4ccc(Cl)c(C(=O)O)c4)o3)C2=O)cc1 | nt | 9% | nt | 8.9µM* | nt | nt
O=C(O)c1cc(-c2ccco2)nc2ccc(Br)cc12 | ? | 10µM*! | ? | 4µM*! | -7% | ?
SMILES | HPGD inh | IMPase Li inh | PNC inhibitor | ALDH1A1 block | 12-hLO inh | IMPase cell inh
CCCCNC(=S)NC(=O)c1ccc(Cl)cc1Cl | -17% | 28%[38.3 µM] | ? | 25µM* | ? | 6
COC(=O)C/C=C1\c2ccccc2C(OC)C1C (configuration not stated) | nt | nt | nt | -3%[13.5 µM] | nt | nt
O=C(COC(=O)c1cc(S(=O)(=O)N2CCCCC2)ccc1N1CCOCC1)NC1CCS(=O)(=O)C1 (configuration not stated) | nt | 2% | nt | 11% | nt | nt
Cc1nc(-c2ccc(O)c(O)c2)cs1 | 22µM* | 24%[38.3 µM] | ? | ? | -17% | 1
Cc1cc(SCC(=O)NN=C2CCN(C(C)C)CC2)c(C)cc1Br | 25µM* | -2% | -29 | ? | -2% | nt
O=C(CSCc1c(F)cccc1Cl)NCc1ccco1 | 14µM* | 8% | ? | ? | -2% | 6
CCCS(=O)(=O)n1nc(-c2ccc(Br)cc2)cc1N | -10% | 14% | -119* | 12% | -4% | -1
Cc1ccc(NC(=O)CNc2ccccc2CN(C)C2CCCCC2)cc1 | nt | 8% | nt | 20µM* | nt | nt
CCN(CC)S(=O)(=O)c1cccc(NC(=O)COC(=O)/C=C/c2ccco2)c1 | -13% | 8% | 52 | 25µM* | -5% | nt
CN(C)c1ncc2nc(-c3ccc(Cl)cc3)c(=O)n(C3CC3)c2n1 | ? | ? | nt | ? | 1% | nt
O=c1[nH]cc(CS(=O)(=O)Cc2c[nH]c(=O)[nH]c2=O)c(=O)[nH]1 | -7% | -10% | nt | -12%[13.5 µM] | 0%[11.4 µM] | nt
O=C(CSc1nc2nc3c(cc2c(=O)n1-c1ccccc1)CCCC3)Nc1cccc2ccccc12 | -10% | 14% | 18 | 7.9µM* | -6% | -9
C#CC[N+]1(CC#Cc2ccccc2)CCOCC1 | -15% | -6%[38.3 µM] | ? | -31% | 2% | 4
CCOn1c(=O)c(-c2cccc3ccccc23)[n+]([O-])c2ccccc21 | nt | 3% | nt | 22µM* | nt | nt
O[C@@H](COc1cccc2ccccc12)CN1CCOCC1 | -2% | -2% | nt | 8%[13.5 µM] | -12%[11.4 µM] | nt
O=C(O)c1ccc(SSc2ccc(C(=O)O)cn2)nc1 | 4µM* | -1% | nt | ? | -16%[11.4 µM] | nt
Cc1ccccc1C(=O)NCC(=O)NNC(=S)NC(=O)c1ccccc1 | -19% | 1% | -83* | ? | 0% | nt
COc1ccc(-n2c(=O)c(-c3cccc(F)c3)nc3cncnc32)cc1 | nt | 5% | nt | -4% | nt | nt

Screening data (PubChem BioAssay)
